PNC assembly inh – High Content Assay for Compounds that inhibit the Assembly of the Perinucleolar Compartment | PC3M PTB-GFP, PNC prevalence imaging, 16 h; stronger effect = lower value | activity change (PNC), negative = inhibition, % at 10 µM | 140,000 compounds, 3.1% hits | AID 2417, 2010;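 active = readout at or below -70, meaning at least 70% loss of cells showing the perinucleolar compartment, a nuclear body marking cancer cells; inconclusive = readout between -30 and a set limit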
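PC3M cells stably expressing PTB-GFP, 750–1000 cells/well, treated 16 h at 37 °C with compound (23 nl of library stock), in duplicate. After paraformaldehyde fixation and Hoechst stain, imaged at 20x; PNC prevalence scored by image analysis.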
ALDH1A1 block – qHTS Assay for Inhibitors of Aldehyde Dehydrogenase 1 (ALDH1A1); Aldehyde dehydrogenase 1A1 (Homo sapiens), P00352; Purified ALDH1A1, NADH fluorescence, propionaldehyde substrate; Potency, µM (series often up to 75.3 µM), hits mostly inhibitors; 220,000 compounds, 7.3% hits; AID 1030, 2008
Target sequence (P00352 whole entry, looked up): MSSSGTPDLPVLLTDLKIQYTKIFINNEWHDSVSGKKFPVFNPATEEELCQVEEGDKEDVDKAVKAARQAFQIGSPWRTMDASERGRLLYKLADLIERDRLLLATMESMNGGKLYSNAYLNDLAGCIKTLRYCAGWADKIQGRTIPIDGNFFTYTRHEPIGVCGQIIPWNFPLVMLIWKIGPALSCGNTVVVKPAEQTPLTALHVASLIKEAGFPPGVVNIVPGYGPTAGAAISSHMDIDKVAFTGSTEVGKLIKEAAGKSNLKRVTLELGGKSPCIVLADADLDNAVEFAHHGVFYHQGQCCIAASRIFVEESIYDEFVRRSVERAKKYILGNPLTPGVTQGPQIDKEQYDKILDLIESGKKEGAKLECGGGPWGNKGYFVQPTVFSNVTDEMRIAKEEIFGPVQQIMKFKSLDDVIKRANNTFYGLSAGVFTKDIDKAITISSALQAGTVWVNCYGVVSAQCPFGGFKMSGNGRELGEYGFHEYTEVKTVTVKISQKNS
HPGD inh – qHTS Assay for Inhibitors of HPGD (15-Hydroxyprostaglandin Dehydrogenase); 15-hydroxyprostaglandin dehydrogenase [NAD(+)] (Homo sapiens), P15428; purified HPGD, NADH fluorescence kinetic, PGE2 substrate; Potency, µM, hits mostly inhibitors; 150,000 compounds, 4.3% hits
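NADH formation kinetics: reaction with 30 uM PGE2 and 1 mM NAD+ (final), 20 nM enzyme, Tris-HCl pH 8 with Tween 20, after 15 min compound preincubation at room temperature. Fluorescence change, last versus first of five reads.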
Hits are given with their value; 0 = inactive; ? = inconclusive; - = no result shown; [ ] = remark or other dose. Sampled rows, rich in hits. Any-hit rate of the full collection: about 11%. Unless noted, calls follow the shape of the dose curve; as a rule, active = well fitted inhibition curve with a large enough effect (not every such curve was filed as active); inconclusive = small, poorly fitted or top-dose-only effect, or another doubt; inactive = no such curve, though single readings can be large or run the other way.

SMILES	PNC assembly inh	ALDH1A1 block	HPGD inh
S=C(NC1CCCC1)N1CCN(C/C=C/c2ccccc2)CC1	-	0	-
Cc1ccc(C(NC(=O)N2CCOCC2)=C(Cl)Cl)cc1F	0	0.11µM	0
CC(C)(C)OC(=O)C1=NOC2(C=CC(=O)C=C2)C1	-	0	0
Cc1ccc(C(=O)COC(=O)CNC(=O)c2ccco2)cc1	0	0	0
O=C(CCl)Nc1ccc(-c2ccccc2)cc1	-	0.251µM	-
Cc1nonc1CN(C)C(=O)CC1C(=O)NCCN1Cc1ccc(F)c(F)c1 (stereo not drawn)	-	0	-
CCCCN1C(=O)C(NC(C)=O)c2cc(Br)ccc21 (stereo not drawn)	0	0.18µM	0
COc1ccc(NC(=O)COc2ccc(C(=O)NC3CCCc4ccccc43)cc2OC)cc1 (stereo not drawn)	?	0	0
CC(=O)c1cccc(CN2CCCC(CCC(=O)NCc3ccc(F)c(F)c3)C2)c1 (stereo not drawn)	-	0	-
Cc1cc(=O)[nH]c(SCc2nnc(-c3ccccc3)o2)n1	0	0	0
CCN(CC)S(=O)(=O)c1ccc(N2CCCC2)c(NS(=O)(=O)c2ccc([N+](=O)[O-])cc2)c1	0	2µM	-
CSc1ccc(/C=N/NC(=O)CN2CCN(Cc3ccccc3)CC2)cc1	0	?	-
O=C(CCCOc1ccccc1)N1CCCc2ccccc21	0	0	0
Cn1c(=O)[nH]c(=O)c2c1nc(Sc1ccccc1)n2CCc1ccccc1	?	0	0
C=CCOc1cccc(C2C(C(=O)c3ccco3)=C(O)C(=O)N2CCN2CCOCC2)c1 (stereo not drawn)	0	25µM	0
COc1ccc(S(=O)(=O)N(CCc2ccccc2)CC(=O)NC(C)C)cc1	0	?	0
Cn1c(SCc2nc(-c3ccccc3)no2)nnc1-c1cccs1	0	0	0
CC(c1ccccc1)N(NC(=O)C(O)(c1ccccc1)c1ccccc1)C(=O)c1ccccc1 (stereo not drawn)	0	?	0
COCCNC(=O)c1onc(CSc2ccc(C(C)C)cc2)c1C(=O)O	0	0	15.8µM
O=C(CNCc1ccco1)Nc1ccc(N2CCCCCC2)cc1	-	35µM	-
O=C(CSc1nc2cccnc2n1Cc1ccccc1)NCc1ccco1	0	25µM	32µM
CCOc1ccc(OC(=O)c2cccnc2)cc1	?	0	0
COc1ccc(CCNC(=O)c2c(C)nc3ccccn23)cc1	-	0	-
CCOC(=O)CSc1nc2ccccc2n2cnnc12	?	18µM	?
Cc1ccc(S(=O)(=O)c2nc(S(C)(=O)=O)sc2NCC2CCCO2)cc1 (stereo not drawn)	0	?	0
SMILES	PNC assembly inh	ALDH1A1 block	HPGD inh
COc1ccccc1NC(=O)c1c(NC(=O)CCC(=O)O)sc2c1CCCCC2	-	22.4µM	-
O=S(=O)(Nc1ccc(Cc2ccncc2)cc1)c1ccc(Br)s1	0	0	0
COc1ccc(-c2cnc3c(c2)CCC3(C#N)C#N)cc1	0	?	?
Cc1cccnc1CCNC(=O)CC1C(=O)NCCN1CC1CCCCC1 (stereo not drawn)	-	0	-
Cc1cccc(NC(=O)CSc2n[nH]c(-c3ccncc3)n2)c1	0	0	0
CC1(C)Cc2c(c(=S)nc(-c3ccccc3)n2CCO)CO1	0	25µM	35µM
COc1ccc2c(CC(=O)NCCN3C(=O)S/C(=C\c4cccnc4)C3=O)coc2c1	-	22µM	-
CCCCCCC(=O)NN1CCN(C)CC1	?	0	0
CCOC(=O)c1c(NC(=O)CSc2nnc(-c3cccnc3)n2Cc2ccco2)sc(C)c1C	0	25.1µM	0
CCCc1cc(=O)[nH]c(SCC(=O)Nc2cc(C)on2)n1	-	0	-
O=C1N2CCSC2=NC1(NS(=O)(=O)c1ccccc1)C(F)(F)F (stereo not drawn)	0	0	0
O=C(NCc1ccco1)c1cccc(NS(=O)(=O)c2ccccc2F)c1	0	3.5µM	0
O=C(CCCOc1ccccc1)NC1CCCc2ccccc21 (stereo not drawn)	0	0	0
CC(C)=CCN1CCNC(=O)C1CC(=O)NCc1nc(C)c(C)s1 (stereo not drawn)	-	0	-
CC(C)CO[C@H](c1ccc2c(c1)OCO2)[C@H](C)Br	-	0[13.5 µM]	0
CCN(CC)c1ccc(C2CC(=O)Nc3cc(OC)c(OC)cc32)cc1 (stereo not drawn)	0	12.6µM	0
O=C(c1csnn1)N1CCC[C@@]2(CCN(c3ccncc3)C2)C1	-	0	0
COc1nc(-c2ccccc2)nc(C)c1CC(=O)O	-	0	-
CC1(C)Cc2c(sc3c2C2=NCCN2C=N3)CS1	0	0	0
CCCC(c1nnnn1CS(=O)(=O)c1ccc(C)cc1)N1CCN(c2ccccc2)CC1 (stereo not drawn)	?	0	0
CCO/C=C/C(O)(CNC(=O)c1ccc(C(C)(C)C)cc1)C(F)(F)F (stereo not drawn)	0	0	25µM
COc1cc(CC(=O)NCc2ccc3c(c2)OCO3)cc(OC)c1OC	?	?	0
O=C1C(=Cc2ccco2)C(=O)c2ccccc21	0	12.6µM	0
O=C(CN(CCc1ccccc1)C(=O)CN1C(=O)COc2ccccc21)NCc1ccco1	0	8.9µM	0
CCOc1ccc(NC(=O)Cn2nnc(-c3ccccc3NC(=O)C3CC3)n2)cc1	0	0	0
SMILES	PNC assembly inh	ALDH1A1 block	HPGD inh
Nc1cccc2cc(S(=O)(=O)Nc3ccc(C(=O)O)cc3)ccc12	-	0[13.5 µM]	0
CCOC(=O)CNS(=O)(=O)c1cc(-c2n[nH]c(=O)c3ccccc23)ccc1C	0	14µM	3.5µM
CC1Cc2ccccc2N1C(=O)CNc1cccc(S(=O)(=O)N2CCCC2)c1 (stereo not drawn)	-	20µM	-
O=C(/C=N/O)NCc1cccnc1	?	0	-
CCOC(=O)c1nnn(CC(=O)N2N=C(c3ccccc3)CC2c2ccccc2)c1C(=O)OCC (stereo not drawn)	0	0	?
N#C/C(=C/c1ccc(N2CCCCC2)o1)C(=O)Nc1ccc2ccccc2c1	-91	?	?
CN1CCCC1CCNC1C2CC3CC(C2)CC1C3 (stereo not drawn)	0	0	0
C/C(N)=C(/C#N)C(=O)CSc1nc2ccccc2c(=O)n1Cc1ccc(F)cc1	-	0	-
Cc1nn(-c2cccc(Cl)c2)c2c1C(c1cccnc1)C(C#N)=C(N)O2 (stereo not drawn)	0	7.9µM	0
O=C(O)CCCC(=O)Nc1ccc(OCc2nc3ccccc3s2)cc1	-	1.78µM	-
CCOC(=O)c1sc(=S)n(-c2ccc(C)cc2)c1SC	?	22.4µM	?
CC(NC(=O)c1cc(S(=O)(=O)N(C)C)ccc1N1CCCC1)C1CC2CCC1C2 (stereo not drawn)	-	0	-
CN(Cc1ccccc1)C(=O)COC(=O)c1ccc(S(=O)(=O)N(C)C)cc1	-	0	-
CCS(=O)(=O)NCCNc1ccc([N+](=O)[O-])cc1	-	0	-
O=C(CC1CCS(=O)(=O)C1)Nc1ccc[nH]c1=O (stereo not drawn)	0	25.1µM	0
COc1cccc2cc(C(=O)NCc3ccco3)c(=O)oc12	0	?	0

Source: PubChem BioAssay (National Center for Advancing Translational Sciences (NCATS))
